# Out of some 16,000 compounds screened, about 5,700 (36%) were called active. Not shown: some 24% with an inconclusive outcome. Calls follow the shape of the dose curve; as a rule, active = well fitted curve in the direction sought with a large enough effect; inconclusive = small, poorly fitted or top-dose-only effect, or effect the other way; inactive = no such curve, though single readings can be large or run the other way. Some of the results follow.
# Biological target: Cytochrome P450 1A2 (Homo sapiens) (UniProt P05177)
# Test: Cytochrome panel assay with activity outcomes
# Settings: recombinant CYP, pro-luciferin dealkylation, luminescence, p450-cyp1a2; series mostly up to 57.1 µM; activity, negative = inhibition: at the top concentration
# % is scaled to controls: 0 for no effect and ±100 for the full control effect.
# Sequence of Cytochrome P450 1A2 (Homo sapiens) (P05177 whole entry, looked up): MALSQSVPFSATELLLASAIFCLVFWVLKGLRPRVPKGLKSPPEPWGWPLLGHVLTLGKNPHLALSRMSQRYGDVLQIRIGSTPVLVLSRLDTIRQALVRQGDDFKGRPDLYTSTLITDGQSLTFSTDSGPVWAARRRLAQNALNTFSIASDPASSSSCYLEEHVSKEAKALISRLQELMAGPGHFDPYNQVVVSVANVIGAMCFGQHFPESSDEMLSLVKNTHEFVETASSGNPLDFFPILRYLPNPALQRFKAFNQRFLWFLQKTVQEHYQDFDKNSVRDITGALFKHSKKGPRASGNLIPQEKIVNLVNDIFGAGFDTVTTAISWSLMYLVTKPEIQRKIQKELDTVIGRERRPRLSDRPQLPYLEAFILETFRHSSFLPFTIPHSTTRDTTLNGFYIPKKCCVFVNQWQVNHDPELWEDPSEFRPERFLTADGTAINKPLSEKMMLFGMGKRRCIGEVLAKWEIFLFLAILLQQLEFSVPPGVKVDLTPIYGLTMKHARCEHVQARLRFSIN
SMILES,AC50,"activity, negative = inhibition"
COc1ccccc1-c1ccc2ncnc(N(C)C)c2c1,1.26 µM (active),–
CN1CCN(c2ncc3nc(-c4cc(F)cc(F)c4)c(=O)n(C4CC4)c3n2)CC1,15.8 µM (active),–
O=C(NCc1cccnc1)c1sc2cc(Cl)ccc2c1Cl,1 µM (active),–
Cc1cc(C)c(S(=O)(=O)N2CCN(c3ccc([N+](=O)[O-])c(NCC4CCCO4)c3)CC2)c(C)c1 (stereo not given),–,-29.3% (inactive)
COc1ncc2ncc(=O)n(Cc3ccc(F)cc3)c2n1,12.6 µM (active),–
CC(C)(N)C(=O)N[C@@H]1C(=O)N2[C@@H]1SC(C)(C)[C@H]2C(=O)O,–,4.41% [at 2.29 µM] (inactive)
O=C(O)c1ccccc1CN1CCC[C@@H](C(=O)O)C1,–,-5.22% [at 11.4 µM] (inactive)
N#Cc1ccc(C2=NC(C(F)(F)F)(C(F)(F)F)c3c(n(Cc4ccco4)c(=O)[nH]c3=O)N2)cc1,–,-5.04% (inactive)
O=C(CSc1nc2ccccc2s1)c1sc2sc3ccccc3[n+]2c1O,5.01 µM (active),–
COc1ccc(-c2cc(C(F)F)nc(-n3nc(C)cc3C)n2)cc1,1.78 µM (active),–
CN(C)CC/C=C1\c2ccccc2CSc2ccccc21,–,-6.68% [at 25.6 µM] (inactive)
Oc1ccc(Cl)cc1Cc1cc(Cl)cc(Cc2cc(Cl)ccc2O)c1O,–,-23.8% [at 2.29 µM] (inactive)
Cc1cc(C)n(-c2ccc(C(=O)Nc3cc(C(F)(F)F)ccc3N3CCOCC3)cc2)n1,–,-18% (inactive)
COc1ccc(NC(=O)C2c3cc(OC)c(OC)cc3C(=O)N(C)C2c2cccnc2)cc1OC (stereo not given),–,-41.4% (inactive)
C/C(Cl)=C/CSc1nnc2n(N)c(=O)c3ccccc3n12,11.2 µM (active),–
CCc1c(C(=O)NCc2ccc3c(c2)OCO3)[nH]c(C)c1C(C)=O,3.16 µM (active),–
COc1ccc(C(NC(=O)c2ccc(-c3ccccc3)cc2)c2ccccc2)cc1 (stereo not given),–,-2.05% (inactive)
CC#CCOC(=O)c1c(C)nc2sc3c(c2c1N)CC[C@@H](O)C3,0.0251 µM (active),–
CCCn1nc(Oc2nc(NCC)nc(NC(C)C)n2)ccc1=O,–,-6.37% (inactive)
Cc1cc(NC(=O)c2ccccc2Cl)c(C(C)C)cc1O,3.55 µM (active),–
C[C@@H]1/C=C\CC(=O)OC[C@H]2O[C@@H](C=C[C@@H]2O)[C@H](C)/C=C\CC(=O)OC1,–,-3.64% [at 11.4 µM] (inactive)
Clc1ccc(CSCCc2ccncc2)cc1Cl,0.316 µM (active),–
O=C(O)c1ccc(OCc2ccccc2)c(Cl)c1,–,-3.18% [at 2.29 µM] (inactive)
COc1ccc(OC)c(NC(=O)c2cc3n(n2)C(C(F)(F)F)CC(c2ccc4c(c2)OCO4)N3)c1 (stereo not given),0.316 µM (active),–
O=C(O)C[C@H](Cc1ccccc1)C(=O)O,–,-4.07% [at 11.4 µM] (inactive)
